The results in this text go back to PubChem BioAssay AID697 (Columbia University Molecular Screening Center, 2007).

Screen size: about 96,000 compounds; about 100 (0.1%) were called active. Many of the other results were omitted from the sample, so actives are more common in it than they were. Values without a mark were called inactive.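 How the source made its calls: active means activation at 2 µM above a set limit, the mean plus 5 SD (cut at about 37% in these data); inactive means the rest.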

In this test the target is Tyrosine-protein phosphatase non-receptor type 22 (Homo sapiens) (UniProt Q9Y2R2). Nature of the test: enhancers of human PTPN22 catalytic activity – biochemical, DiFMUP fluorescence, 2 µM, primary screen (AID 697). Conditions: recombinant LYP, at 2 µM, stronger effect = higher value, 0 = plate median, 100 = signal doubled.
Tyrosine-protein phosphatase non-receptor type 22 (Homo sapiens), sequence (Q9Y2R2 whole entry, looked up): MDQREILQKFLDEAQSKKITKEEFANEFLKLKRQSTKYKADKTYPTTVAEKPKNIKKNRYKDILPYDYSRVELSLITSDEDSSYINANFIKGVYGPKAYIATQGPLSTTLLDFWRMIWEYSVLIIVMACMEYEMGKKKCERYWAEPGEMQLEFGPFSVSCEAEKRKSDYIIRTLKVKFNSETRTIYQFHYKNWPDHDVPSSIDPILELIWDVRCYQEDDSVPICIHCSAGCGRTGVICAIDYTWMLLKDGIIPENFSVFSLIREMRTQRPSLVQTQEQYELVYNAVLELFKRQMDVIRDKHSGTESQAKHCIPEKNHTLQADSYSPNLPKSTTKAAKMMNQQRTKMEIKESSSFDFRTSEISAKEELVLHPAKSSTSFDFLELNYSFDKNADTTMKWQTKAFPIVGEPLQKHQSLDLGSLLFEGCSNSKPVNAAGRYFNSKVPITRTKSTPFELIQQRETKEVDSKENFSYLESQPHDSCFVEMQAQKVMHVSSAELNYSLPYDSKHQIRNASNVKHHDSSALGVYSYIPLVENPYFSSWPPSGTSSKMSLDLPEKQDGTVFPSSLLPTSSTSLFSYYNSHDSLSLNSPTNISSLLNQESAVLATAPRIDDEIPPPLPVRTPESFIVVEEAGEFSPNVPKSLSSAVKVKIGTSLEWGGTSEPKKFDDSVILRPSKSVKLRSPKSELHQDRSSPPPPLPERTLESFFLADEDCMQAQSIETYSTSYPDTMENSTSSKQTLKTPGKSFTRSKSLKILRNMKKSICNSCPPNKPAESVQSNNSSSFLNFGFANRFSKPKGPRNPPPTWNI
`CC(C)(CCl)C(=O)Nc1ccc(Sc2ccc(F)cc2)cc1`: the activation is 1.3%.
On to `O=C(CN1C(=O)NC(Cc2ccccc2)(Cc2ccccc2)C1=O)NCC1CCCCC1`, for which the activation is 0.3%.
As to `CCOc1c(Br)cc(/C=C2\C(=O)N(CCC#N)N=C2C)cc1OC`, the activation was -0.1%.
In the case of `COCc1cc(C)nc2sc3c(=O)n(-c4cccc5ccccc45)nnc3c12`, the activation is -7.5%.
With `O=C1OC(c2ccc(Cl)cc2)=N/C1=C\c1cccnc1`, the activation was 7.7%.
`COc1ccc(NS(=O)(=O)c2ccc(NC(=S)NC(=O)CC(C)C)cc2)cc1`: the activation was 4.5%.
`Cc1ccc(S(=O)(=O)NC(=O)COc2ccccc2C)cc1`: the activation was -2.9%.
To `N#CCCn1ncc2ccccc21` belongs 44.2% (active).
Turning to `Cc1noc(NS(=O)(=O)c2ccc(N/C=C/C(=O)c3ccccc3)cc2)c1C`, the activation is 1.5%.
Then `CN(C)c1ccc(NC(=S)N(CCc2ccccc2)C2CC(=O)N(c3c(Cl)cccc3Cl)C2=O)cc1` (stereo unspecified), with -8.5%; and `COc1ccc(NC(=O)CC2COc3ccccc3O2)c(OC)c1` (stereo unspecified), with 0.8%; and `Cc1ccccc1OCc1nnc(SCC(=O)N2c3ccccc3Sc3ccc(Cl)cc32)o1`, with 4.7%.
Consider `CCCc1nc2ccccc2c(C(=O)OCC(=O)c2ccc3c(c2)NC(=O)CO3)c1CC`, for which the activation was 3.9%.
On to `O=C(CCN1CCc2ccccc2C(O)(c2ccccc2)C1)c1ccc2c(c1)OCCO2` (stereo unspecified), for which the activation is -5.7%.
As to `C/C(=N/NC(=O)c1ccc(NC(=O)c2ccc(F)cc2)cc1)c1ccccc1`, the activation was -1.9%.
Consider `C/C(=N\NC(=O)c1ccc(C)cc1)C1C(=O)c2ccccc2C1=O`, for which the activation is -6.7%.
Turning to `NC(=O)C1(N2CCCCC2)CCN(C2CC(=O)N(Cc3ccc(N4CCCC4=O)cc3)C2=O)CC1` (stereo unspecified), the activation was -5.5%.
For `O=C1CC(C(F)(F)C(F)(F)C(F)(F)C(F)(F)F)=Nc2ccccc2N1`, the activation is 1.9%.
In the case of `Cc1cc(Nc2ccccc2)n(CCC#N)n1`, the activation is -4.9%.
To `CC1(C)OC(=O)N2CCc3ccccc3C21C` (stereo unspecified) belongs -7.1%; to `CC(=O)NC1=NN(C(C)=O)C(C)(c2ccc(Cl)s2)S1` (stereo unspecified), 5.6%.
As for `O=C(Cn1c(-c2cscn2)nc2ccccc21)Nc1ccc(Cl)cc1`, the activation was 3%.
Take `Clc1ccc(-n2nnnc2-c2cnc(-c3ccccn3)nc2-c2cccs2)cc1`: the activation is 3.1%.
For `CSCCC(NS(=O)(=O)c1ccc2c(c1)oc(=O)n2C)C(=O)NC1CCCc2ccccc21` (stereo unspecified), the activation was -8.6%.
`CCOC1CS(=O)(=O)CC1OCC` (stereo unspecified): the activation was 6.4%.
As to `CCN(CC)CCn1c2ccc(Cl)cc2c2nc(C)sc21`, the activation is -0.1%.
To `CCSc1ccccc1C(=O)NCc1ccc(OC)cc1` belongs -18.7%.
`CC(C)C(=O)Nc1ccc2c(c1)oc1ccccc12`: the activation was -1.6%.
On to `CCCc1nc2oc3c(OCC)ncnc3c2c2c1COC(C)(C)C2`, for which the activation is -1.3%.
To `CCOC(=O)c1cnc(SCc2nc(N)nc(Nc3ccc(OC)cc3)n2)nc1N` belongs 0.5%; to `CC(C)NC(=O)c1ccccc1S(=O)c1ccccc1C#N` (stereo unspecified), 4%; to `Cc1ccc(-c2nc3ccccc3[nH]2)cc1NC(=O)c1sc2ccccc2c1Cl`, -22.6%.
`CN(C(=O)CC(NC(=O)c1ccccc1)(c1ccccc1)c1ccccc1)c1ccccc1`: the activation is -4.3%.
As to `CC(C)c1cc(C(=O)O)n[nH]1`, the activation was 1.7%.
With `O=C(Nc1ccc(Br)cc1)C1CCC(=O)N1Cc1ccccc1Cl` (stereo unspecified), the activation is -2.1%.
Take `CC1=CC(C)(C)NC(=S)N1c1ccccc1`: the activation is -7.5%.
Regarding `CS(=O)(=O)N(Cc1ccc(Cl)cc1)c1ccc(C(=O)NCCSCc2ccco2)cc1`, the activation is 10.1%.
In the case of `CCOC(=O)CNC(=O)CSc1nc2cccnc2n1CC`, the activation is -4.9%.
As to `O=C(NCCCn1ccnc1)Nc1ccc(Cl)cc1Cl`, the activation is 0.8%.
Take `CC1(C)CC(=O)C=C(N2CCCC2)C1`: the activation was -1.1%.
For the molecule `Cc1ccc(-c2nn(-c3ccccc3)cc2/C=N/NC(=O)c2ccc3c(c2)OCO3)cc1`, the activation is -4.4%.
Take `COC(=O)C1(O)CC(C(C)C)=NN1C(=O)c1ccc(Cl)cc1` (stereo unspecified): the activation is -5.9%.
For the molecule `Cc1c(Nc2cc(N3CCCC(C)C3)c3nonc3c2[N+](=O)[O-])c(=O)n(-c2ccccc2)n1C` (stereo unspecified), the activation is 3.1%.
Regarding `c1ccc(-c2nc(NCc3ccco3)c3ccccc3n2)cc1`, the activation was 8%.
`COc1ccc(N(CC(=O)NC2CCCCC2)C(=O)CNC(=O)c2ccco2)c(OC)c1`: the activation was 9.4%.
For the molecule `Cc1cc(C)cc(N(CC(=O)N2CC=C(c3ccccc3)CC2)S(=O)(=O)c2c(C)noc2C)c1`, the activation is -2.1%.
For `CCOc1ccc(NC(=O)C2CC(=O)N=C(N)S2)cc1` (stereo unspecified), the activation was -0.7%.
`CCC(C)NC(=O)c1ccccc1NC(=O)c1ccccc1N(C)S(C)(=O)=O` (stereo unspecified): the activation was 0.7%.
Turning to `O=C(CN1CCN(c2ccc(Cl)cc2)CC1)N1CCCC1`, the activation is -12%.
To `O=C(O)C1CC=CCC1C(=O)Nc1ccccc1C(=O)N1CCN(c2ccccc2)CC1` (stereo unspecified) belongs -3.2%; to `N#CCCn1cnc2ccccc21`, 2%.
Turning to `CCCCCc1ccc(-c2ccc(C(=O)O)cc2)nc1`, the activation is -8.9%.
On to `COC(=O)C(C)Oc1ccc2c(-c3cccc([N+](=O)[O-])c3)cc(=O)oc2c1` (stereo unspecified), for which the activation was 0.1%.
Turning to `COc1cccc2cc(C(=O)N3CCN(C(=O)c4ccccc4)CC3)c(=O)oc12`, the activation is 17.4%.
Turning to `CCOc1ccccc1C(=O)NC1CC2CCCC(C1)N2Cc1ccccc1` (stereo unspecified), the activation was -12.3%.
To `O=C(NN1C(=O)C2C3C=CC(C4CC34)C2C1=O)c1ccc(Cl)cc1` (stereo unspecified) belongs 3.3%; to `CC(C)C(=O)NC(NC(=S)NC1CCS(=O)(=O)C1)C(Cl)(Cl)Cl` (stereo unspecified), -11.6%.
To `O=C(Nc1ccc2nc3n(c(=O)c2c1)CCCCC3)c1ccccc1Cl` belongs -2.7%; to `COC(=O)c1cccc(N(C(=O)c2ccco2)C(C(=O)NC2CCCC2)c2ccco2)c1` (stereo unspecified), 6.5%.
For `COc1ccc(CNc2ccc3c(c2)CCC3)cc1OC`, the activation is -10.3%.
`CC(=O)c1cc2c(cc1NC(=O)CN1CCCCCC1)OCO2`: the activation was -5.9%.
`CN(C)C(CNC(=O)CCCOc1ccccc1)c1ccco1` (stereo unspecified): the activation was -1%.
For `COc1ccc(N2CCN(C(=O)CNC(=O)c3ccc(C(C)(C)C)cc3)CC2)cc1`, the activation was -8.3%.
As to `O=C(O)CSCc1ccc(C(=O)O)o1`, the activation is -1.8%.
For the molecule `O=C(/C=C/c1cccs1)c1cc(Cl)ccc1OC(=O)N1CCOCC1`, the activation is 2.4%.
With `Cc1ccc(S(=O)(=O)/N=C(\CN2CCOCC2)N2CCOCC2)cc1`, the activation is -1.4%.
To `O=S(=O)(c1cccc2nonc12)N1CCN(c2cccc(Cl)c2)CC1` belongs 8.3%; to `Cc1ccc(S(=O)(=O)N2CCC(C(=O)NCC3CCCO3)CC2)cc1` (stereo unspecified), 0.4%; to `CC1(C)Cc2cccc(OCC(N)=O)c2O1`, -3.7%.
In the case of `O=C(Cc1ccc2c(c1)CCCC2)Nc1ccccc1Cl`, the activation was 5.5%.
Turning to `O=C(Nc1ccccc1)OCc1cn(-c2ccc(Cl)cc2)nn1`, the activation was -1.5%.
To `C=CCN(C(=O)Nc1ccc2oc(C)nc2c1)c1ccccc1` belongs -7.1%; to `CC(Oc1ccc(-c2ccccc2)c(F)c1)c1ccn(S(=O)(=O)c2cccc3ccccc23)n1` (stereo unspecified), -6.9%.
As to `O=C(NC1CCCC1)C(c1ccccn1)N(C(=O)c1csnn1)C1CCCC1` (stereo unspecified), the activation was -2.6%.
To `CCN(CC)CCNC(=O)CCCCCn1c(=O)[nH]c2cc(C(=O)OC)ccc2c1=O` belongs 6.8%.
Regarding `CCC(C)NC(=O)c1cc(Cl)ccc1OC` (stereo unspecified), the activation is 7%.
In the case of `Cc1ccc(C(=O)N/C(=C/C=C/c2ccccc2)C(=O)NCc2ccco2)cc1`, the activation was -2.3%.
Turning to `CC(C)(C)NC(=O)Cn1c(SCC(=O)Nc2nccs2)nc2ccccc21`, the activation is 8%.
Regarding `Cc1nn(Cc2ccccc2)c2c1C(c1ccccc1)C(C#N)=C(N)O2` (stereo unspecified), the activation was -7.2%.
To `COC(=O)c1cccc(-n2[nH]nnc2=S)c1` belongs -1.7%.
As to `COc1cc(/C=C(\C#N)c2nc3c(s2)CC(C)CC3)ccc1O` (stereo unspecified), the activation was -3.9%.
With `CC(C)C(=O)NC(=S)Nc1ccccc1F`, the activation is -2.4%.
In the case of `CCOc1c2ccc(C(=O)NCc3ccc(OC(F)(F)F)cc3)cc2nn1C`, the activation was 10%.
Take `COC(=O)/C=C/C(=O)NCc1ccco1`: the activation was -5.4%.
On to `Cn1c(CO)cnc1SCc1ccccc1`, for which the activation is 5.8%.
As to `COc1cc(/C=C2/C(=O)ON=C2C)ccc1OCc1ccccc1F`, the activation was 6.2%.
With `O=C(CCN1C(=O)c2ccccc2C1=O)Nc1cccc(F)c1`, the activation is 7.2%.
For the molecule `CCn1c(-c2ccoc2C)n[nH]c1=S`, the activation was 7.5%.
Take `O=C(/C=C/c1ccc(Cl)cc1Cl)c1cccnc1`: the activation was 2.2%.
As for `COc1cc(N2CCCC2)c(OC)cc1/C=C(/C#N)c1cccc(Br)c1`, the activation was -2.3%.
To `CCCCCOC(=O)c1ccc(N2C(=O)C3C4C=CC(C4)C3C2=O)cc1` (stereo unspecified) belongs 12.4%; to `Cn1ncc2c(Nc3cccc4ccccc34)ncnc21`, -5%; to `CCOC(=O)C(=CNc1cccc(C)n1)C(=O)OCC`, 6.8%.
Consider `O=C(COc1ccc(S(=O)(=O)NCc2ccccc2)cc1)N1CCOCC1`, for which the activation was 2.4%.
As to `N#Cc1ccc(Oc2cc(C(F)(F)F)nc(-c3ccccn3)n2)cc1`, the activation was -2.8%.
Take `Cc1nn(Cc2ccc(F)cc2)c(C)c1NC(=O)c1noc2c1CCc1ccccc1-2`: the activation is 7.1%.
